Source: PubChem BioAssay AID687043 (Milwaukee Institute for Drug Discovery, 2013)
The whole screen tested about 16,000 compounds, of which about 250 (1.6%) were called active.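 How the source made its calls: active means inhibition above the average over every tested compound plus 3 SD (cut at about 40% in these data); inactive means the rest.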 The full list was thinned out, with actives kept by preference.

Each molecule was assayed on Hepatitis C virus NS3 helicase (assay: compounds blocking NS3h DNA binding – biochemical, fluorescence polarization, ChemBridge library, primary screen (AID 687043)). Conditions: NS3h Cy5-dT15 DNA binding, at 100 µM, stronger effect = higher value.

inhibition, inactive:
COc1ccc(C(=O)Nc2ccc(Br)cc2C)c(OC)c1 24.4%
Cc1oc2cc(Br)c(O)cc2c1C(=O)OC(C)C 9.4%
O=C(NC(=S)Nc1ccc2oc(-c3ccc(Br)cc3)nc2c1)c1ccco1 17%
Cc1cc(C)n(C(=O)c2cc(F)c(F)cc2Cl)n1 3.6%
O=C(CSc1ccccn1)N1c2ccccc2Sc2ccccc21 10.2%
COc1ccc(S(=O)(=O)NCCC(C)C)cc1 4.2%
O=C1NN(c2ccccc2)C(=O)/C1=C/c1c(Cl)cccc1Cl 8.3%
COc1ccc(N=Cc2sccc2C)c([N+](=O)[O-])c1 4.3%
Cc1ccc(/C=C/C(=O)Nc2cccc([N+](=O)[O-])c2)o1 6.1%
COc1ccc(CCNC(=O)C(=O)Nc2ccccc2C)cc1OC 15.5%
Cc1ccc(C(=O)Nc2ccc(Cl)cc2)cc1[N+](=O)[O-] -9.5%
Cc1ccc(N2C(=O)CC(NCc3ccc(F)cc3)C2=O)cc1 (stereo not drawn) 5%
O=C(/C=C/c1ccc(Cl)cc1)Nc1ccc(-c2nc3ccccc3o2)c(O)c1 9.9%
COc1ccc(/C=C2\C(=O)NC(=S)N(c3ccc(Br)cc3)C2=O)cc1 5.9%
O=C1NC(=Nc2ccc(F)cc2)S/C1=C/c1ccc(Br)cc1 4.6%
COc1ccccc1NC(=O)C(=O)NCc1ccccc1 -0.6%
Cc1c(C=O)c(=O)oc2c3c4c(cc12)CCCN4CCC3 1.3%
COc1ccccc1N1CCN(C(=O)c2cnn3c2NC(c2ccc(Br)cc2)CC3C(F)(F)F)CC1 (stereo not drawn) 7.2%
Cc1cc(/C=C2\C(=O)NC(=O)N(c3ccc4c(c3)OCO4)C2=O)c(C)n1-c1ccc(F)cc1 14.5%
Cc1ccc2[nH]c(C)c(CN3CCOCC3)c(=O)c2c1 -1.6%
CC(C)Oc1ccc(/C=C(/NC(=O)c2ccccc2)C(=O)Nc2ccccc2)cc1 14.7%
COc1ccc(C2(CNC(=O)c3ccc(F)cc3)CCCC2)cc1OC 8.8%
COc1ccc(C2CC(=O)C3=C(C2)Nc2ccccc2NC3c2cccc(Cl)c2)cc1 (stereo not drawn) 9.2%
CCc1ccc2oc(-c3ccc(NC(=O)c4ccccc4[N+](=O)[O-])cc3)nc2c1 17.7%
O=C1C2ON(c3ccccc3)C(c3ccc(Br)cc3)C2C(=O)N1c1ccccc1C(F)(F)F (stereo not drawn) 13.4%
CCOc1cc(/C=c2\sc3nc4ccccc4n3c2=O)ccc1OC(C)c1ccccc1 (stereo not drawn) 2.5%
O=C(/C=C/c1cc2c(cc1Br)OCO2)c1cccc([N+](=O)[O-])c1 2.3%
O=c1c(Cl)c(Cl)cnn1Cc1c(Cl)ccc(Cl)c1Cl 5%
CSc1ccc(C(C2=C(O)CC(C)(C)CC2=O)C2C(=O)CC(C)(C)CC2=O)cc1 (stereo not drawn) 5.7%
CCN(CC)c1ccc(/C=C2\C(=O)NC(=O)N(c3ccc(OC)cc3)C2=O)c(OC)c1 -5.2%
CCOC(=O)c1ccc(-c2ccc(/C=C(/C#N)C(=O)Nc3ccc4ccccc4c3)o2)cc1 -1.8%
CC(C)(C)C(=O)COc1ccc2c(-c3ccccc3)cc(=O)oc2c1 14.2%
CC1=C(C(=O)OCC2CCCO2)C(c2cccc(C(F)(F)F)c2)C2=C(CCCC2=O)N1 (stereo not drawn) -1.6%
COc1ccc(OC)c(N(CC(=O)Nc2cccc(Br)c2)S(C)(=O)=O)c1 9.1%
CCOC(=O)c1ccc(N2NC(=O)/C(=C/c3ccc(O)cc3)C2=O)cc1 5.1%
CCOc1ccc(NC(=O)C2=C(C)NC(=S)NC2c2c(OC)ccc3ccccc23)cc1 (stereo not drawn) 6.9%
Cn1c(=O)n(CCOc2ccc(Br)cc2)c2ccccc21 13.9%
FC(F)(F)c1cc(/C=C/c2ccccc2)n[nH]1 10.2%
O=C(NC1C2CC3CC(C2)CC1C3)c1cccc(I)c1 (stereo not drawn) 15.2%
COc1ccc(OC)c(C=NN2CCN(Cc3ccc(C)cc3C)CC2)c1 11.9%
O=C(Nc1ccc(Cl)cc1)/C(=C\c1cccc([N+](=O)[O-])c1)NC(=O)c1cccs1 0.7%
CCCC(=O)Nc1cccc(NC(=O)c2ccc(-c3ccc(Cl)cc3Cl)o2)c1 8.9%
CCCCCCN1C(=O)C(=O)C(=C(O)c2ccccc2)C1c1ccccc1OC (stereo not drawn) 1.4%
COc1ccc2oc(=O)c(-c3ccc(I)cc3)cc2c1 1.3%
O=C(NCc1ccccc1)C1CC(=O)N(c2ccc(Cl)cc2)C1 (stereo not drawn) 2.8%
Cc1ccc2c(C)[n+](C)ccn12 15.6%
COc1ccc(-c2noc(-c3ccc(Br)cc3)n2)cc1 3.3%
O=C(NC(Cc1ccc(O)cc1)C(=O)O)/C(=C/c1ccccc1)NC(=O)c1ccccc1 (stereo not drawn) -11.5%
CCOC(=O)c1c(C)nc2n(/N=C\c3ccc([N+](=O)[O-])cc3)c3ccccc3n12 6.3%
O=C(c1nn2c(c1Cl)NC(c1cccs1)CC2C(F)(F)F)N1CCN(c2ccc(F)cc2)CC1 (stereo not drawn) 5.2%
CC(C)C(=O)Nc1ccc2c3c(cccc13)CC2 0.3%
Cc1cc(=O)oc2ccc(OCC(=O)O)cc12 -3.9%
O=C(NC(=S)Nc1ccc2oc(-c3cccnc3)nc2c1)c1ccc(Cl)cc1 -3.5%
O=C(c1ccncc1)N1N=C(c2ccc(Cl)cc2)CC1(O)C(F)(F)F (stereo not drawn) 13.4%
O=C(COc1ccc(Br)cc1)Nc1cccc2nsnc12 6%
CCCCNC(=O)C(=O)NCCCOC(C)C 4.2%
Cc1ccc(COc2ccc3oc(C)c(C(=O)O)c3c2)cc1 5.2%
Cc1ccc(N2C(=O)/C(=C/c3ccc(Oc4ccc([N+](=O)[O-])cn4)cc3)C(=O)NC2=S)cc1 25.1%
Cc1cccc(NC(=O)CSc2ncn[nH]2)c1 1.3%
CCN(CC)c1ccc(/C=C2\C(=O)NC(=O)N(C)C2=O)cc1 27.7%

inhibition, active:
CC(C)(C)N1C(=O)NC(=O)C(=Cc2cccs2)C1=O 75.4%
COc1ccc(N2C(=O)C=CC2=O)c([N+](=O)[O-])c1 97.8%
COc1cc(C=C2C(=O)NC(=O)NC2=O)ccc1OCCOc1ccc([N+](=O)[O-])cc1 52.6%
